ROC1-CUL1 inh: human ROC1-CUL1 E3 ligase inhibition | P62877+Q13616 | in vitro K48 di-Ub FRET, acceptor:donor ratio, 45 min | inhibition, % at 10 µM | 140,000 tested, 0.6% active; in the data active means inhibition above about 25%
* marks the source's active call; other numbers are inactive results. This excerpt belongs to a sample that is enriched for hits.

SMILES	ROC1-CUL1 inh
O=C(COc1ccccc1-c1cnoc1)N/N=C/c1coc2ccc(Br)cc2c1=O	5
CN(C)c1ccc(CNC(C)(C)CO)cc1	6
Cc1ccc(N2C(=O)/C(=C/c3ccc(Br)cc3)C(=O)N(c3ccccc3)C2=S)cc1	-3
CC(=O)Oc1c(Cl)c(=O)n(C)c2ccccc12	60*
CCCCCOc1ccc(C2C(C(=O)c3cc4ccccc4o3)C(=O)C(=O)N2c2nc3ccc(OCC)cc3s2)cc1OC (stereo unspecified)	-6
COC(C(=O)N/N=C/c1ccc(SC)cc1)c1ccccc1 (stereo unspecified)	-1
Nc1ccc(S(=O)(=O)N2CCc3ccccc32)cc1	5
Cc1cccc(C(=O)OC(C(=O)c2ccccc2)c2ccccc2)c1 (stereo unspecified)	2
Cc1c(CC(=O)NCC(N)=O)c2c(n1CCc1ccccc1)CCCC2=O	9
O=C(NN1c2ccccc2CCc2ccccc21)c1ccc(Cl)cc1	-5
CCOc1cc(C2C(C(=O)c3cc4ccccc4o3)C(=O)C(=O)N2c2nnc(SCc3ccccc3Cl)s2)ccc1O (stereo unspecified)	33*
COc1cc(/C=C2\C(=O)NN(c3ccccc3)C2=O)cc(Cl)c1OCc1ccccc1C	19
O=C(N/N=C/c1ccc(Cl)cc1Cl)c1ccc(O)c(O)c1	4
O=C1S/C(=C\c2ccc3c(c2)OCO3)C(=O)N1CNc1cccc(C(F)(F)F)c1	8
COC(=O)c1cc2c(-c3ccccc3)cc3ccccn3c-2c1C(=O)OC	5
Cc1cc(C(=O)O)ccc1-c1ccc(/C=C2\SC(=O)N(CC(=O)N3CCOCC3)C2=O)o1	0
CCCN1C(=O)/C(=C/c2ccc(N(C)C)cc2)SC1=S	-5
O=C1NC(=S)N=C1Cc1cc(Br)cc(Br)c1O	7
O=c1[nH]cccc1-c1ccc[nH]c1=O	5
O=C1S/C(=C\c2cc(Br)c(O)c(Br)c2)C(=O)N1Cc1ccc(F)cc1	31*
CC(=O)c1ccc2c(c1)C1C=CCC1C(c1cccc(Cl)c1Cl)N2 (stereo unspecified)	2
O=C1C(=O)c2c(C(=O)c3cccs3)coc2-c2ccccc21	-5
O=C1NN(c2ccccc2)C(=O)/C1=C/c1ccc2c(c1)OCO2	7
CCn1ncc(/C=C/C(=O)Nc2ccc(Cl)cc2Cl)c1C	11
O=C1C(=O)N(c2ccccc2)N=C(c2ccccc2)C1C(=O)c1ccccc1 (stereo unspecified)	-1
SMILES	ROC1-CUL1 inh
COc1cc(/C=C2/C(=O)N(c3ccc(S(=O)(=O)O)cc3)N=C2C)ccc1OC(=O)c1cccs1	56*
C[n+]1c2cc3ccccc3cc2n2nc3c(cc21)c1cccc2cccc3c21	97*
CCOC(=O)c1c(-n2c(C)cc(/C=C3\C(=O)NC(=S)N(c4ccccc4)C3=O)c2C)sc2c1CCCC2	49*
CCOC(=O)c1cc(-c2ccc(C(c3c(C)[nH][nH]c3=O)c3c(C)[nH][nH]c3=O)o2)ccc1Cl	67*
CCCCCOc1ccc([N+](=O)[O-])cc1N	-1
COc1ccc(Br)cc1/C=C1/C(=O)NN(c2cccc(Cl)c2)C1=O	89*
CCCCCOc1ccc(C2C(C(=O)c3cc4ccccc4o3)C(=O)C(=O)N2c2nc(C)c(C(C)=O)s2)cc1OC (stereo unspecified)	1
O=C1[C@@H]2OC[C@@H](O2)[C@H]2[C@@H]1[C@@H]1c3ccccc3C=CN1[C@H]2C(=O)c1ccccc1	-10
O=C(CN1C(=O)S/C(=C/c2ccc(-c3ccc(Cl)c(C(=O)O)c3)o2)C1=O)Nc1ccccc1	104*
CCN=C1CC=CC=C(C(=O)/C=C/c2ccc(C(F)(F)F)cc2)C1=O	-9
Cc1ncc2c(c1-c1noc(-c3ccc(N)nc3)n1)CCN(CC1CCCC1)C2	2
COc1cc(OC)nc(Oc2cccc(OC)c2N)n1	4
CCOCC(O)CNc1nncc(-c2ccc(OC)cc2OC)n1 (stereo unspecified)	2
COc1ccc(/C=C/c2nnc(-c3cc(OC)c(OC)c(OC)c3)o2)cc1	4
CCOC(=O)c1c(NC(=O)c2c(F)cccc2F)sc(C)c1-c1cccc(Cl)c1	1
O=C(NC1CCN(Cc2ccccc2)CC1)C1CCC1	1
CCOc1c(Cl)cc(CNc2ccc(N3CCCC3)cc2)cc1OC	68*
O=S(=O)(Cc1ccc(Cl)cc1)Nc1ccccc1Cl	2
CSc1cc(-c2ccccc2)nc(N)n1	5
Cc1cc(/C=C2\C(=O)NC(=S)N(C)C2=O)c(C)n1-c1ccc(C(=O)O)cc1	3
COc1cc(/C=C2\C(=O)NN(c3ccc(Cl)c(Cl)c3)C2=O)cc(Br)c1O	7
O=C1NN(c2ccc(I)cc2)C(=O)/C1=C/c1ccc(Cl)cc1	59*
COc1ccccc1/C=C1\Oc2cccc(OC)c2C1=O	10
CC(C)Cc1cn(C2CCN(C(=O)Nc3ccc4c(c3)OCO4)CC2)nn1	-6
CC(=O)Oc1c(C)c(=O)n(C)c2ccccc12	-4
SMILES	ROC1-CUL1 inh
CSc1ccc(C2N(c3ccc(C)cc3)CCN2c2ccc(C)cc2)cc1	-16
COc1ccc(OC)c(NC(=O)N=C2C(=O)N(c3ccccc3)N(C)C2C)c1 (stereo unspecified)	-2
CCOC(=O)COc1ccc(C)cc1C(=O)c1cnc2c(c1)COc1ccccc1-2	-2
Cc1cccc(NC(=O)c2cc3c(=O)n4ccccc4nc3n(CCc3ccccc3)c2=N)c1	13
CCOC(=O)c1ccc(NC(=O)CSc2nnc(CSc3nc(C)cc(C)n3)n2-c2ccccc2)cc1	0
C=CCn1cc(C(=O)NC(=O)OCC)c(=O)[nH]c1=O	-1

Screening results as filed in PubChem.
